Bioassay records deposited in PubChem by National Center for Advancing Translational Sciences (NCATS).
PLK1 PBD inh: blocks phosphopeptide binding to human PLK1 polo-box domain; P53350; Plk1 PBD binding of FITC phosphopeptide, fluorescence polarization; Potency, µM, inactives show max response, negative = inhibition, most hits filed as inhibitors; 2.8% of 360,000 active; note: series mostly up to about 57 µM; nearly all actives have a fitted effect of over 65% in size
Target sequence (P53350 whole entry, looked up, the tested form may be a part): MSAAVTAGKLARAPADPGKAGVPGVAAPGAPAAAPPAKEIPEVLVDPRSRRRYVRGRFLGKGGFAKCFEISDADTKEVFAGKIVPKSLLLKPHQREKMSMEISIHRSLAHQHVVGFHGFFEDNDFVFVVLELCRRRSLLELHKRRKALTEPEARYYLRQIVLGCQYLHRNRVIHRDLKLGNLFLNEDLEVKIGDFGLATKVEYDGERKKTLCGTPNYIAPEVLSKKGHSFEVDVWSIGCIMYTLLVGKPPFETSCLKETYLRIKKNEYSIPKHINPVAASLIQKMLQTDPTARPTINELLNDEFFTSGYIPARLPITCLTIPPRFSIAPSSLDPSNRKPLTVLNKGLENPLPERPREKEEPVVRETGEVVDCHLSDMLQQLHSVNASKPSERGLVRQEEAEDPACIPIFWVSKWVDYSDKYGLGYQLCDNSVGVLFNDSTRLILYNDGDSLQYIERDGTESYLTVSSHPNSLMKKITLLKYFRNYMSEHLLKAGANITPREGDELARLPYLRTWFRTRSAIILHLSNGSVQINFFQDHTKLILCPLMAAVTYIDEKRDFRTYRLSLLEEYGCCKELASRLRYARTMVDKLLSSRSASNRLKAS
Sfp inh: Sfp phosphopantetheinyl transferase inhibition. AID 1490. Biochemical Sfp PPTase activity, qHTS. Potency, µM, for the others: largest response in the series, negative = inhibition, most hits filed as inhibitors. Q9F4F7. 3.5% of 310,000 active;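 note: the enzyme is Sfp with the accession as filed and its product quenches rhodamine fluorescence; 0% = enzyme reaction without inhibitor and -100% = no enzyme wells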
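Sfp 15 nM + cpd, 15 min RT; start w/ rhodamine-CoA 5 uM, BHQ-2-YbbR 12.5 uM (final); 50 mM Hepes pH 7.6, 10 mM MgCl2, 0.01% NP-40, 0.01% BSA; read 525/598 nm at 0 and 30 min.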
ALOX12 inh: inhibitors of human 12S-lipoxygenase ALOX12; P18054; 1.1% of 580,000 active; Potency, µM (series often up to 108 µM), without a hit: at the top dose activity change, negative = inhibition, usual class: inhibitors; purified 12hLO, xylenol orange hydroperoxide absorbance
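Purified human 12hLO (150 nM final) in 25 mM Hepes, 0.01% Triton X-100, pH 7.0 was preincubated 15 min at room temperature with compound. Then 40 uM arachidonic acid was added, 30 min. Hydroperoxide was read by Fe-XO absorbance ratio 573/405 nm.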
VDR inhibitor: blocks the human vitamin D receptor | P11473 | VDR-SRC2-3 peptide fluorescence polarization, 2 h | Potency, µM, for inactives: max response, negative = inhibition, usual class: inhibitors | 0.93% of 400,000 active | AID 504847
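VDR–SRC2-3 interaction, FP format. Cmpds 23 nl via pintool, brief spin, 2 h ambient incubation.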
* hit, by the source's call; ? = inconclusive; · = no result given; [ ] = another dose, or the depositor's remark. Sampled rows, rich in hits. Any-hit rate of the full collection: about 4.2%. Calls come from the whole dose curve; as a rule, active = well fitted curve in the direction sought with a large enough effect; inconclusive = small, poorly fitted or top-dose-only effect, or another doubt; inactive = no such curve, though single readings can be large; an effect the other way counts as inactive or inconclusive. Unless noted, % is set by controls: 0 for no effect and ±100 for the full control effect; potency is the fitted concentration of half-maximal effect.

SMILES	PLK1 PBD inh	Sfp inh	ALOX12 inh	VDR inhibitor
Cc1cc(NS(=O)(=O)c2ccc(Nc3nc(-c4ccc(C)c(C)c4)cs3)cc2)no1	-2%	12%	4.5µM*	-6%
CC(=O)N1CCC(NC(=O)c2ccc3nc(C)c(C)nc3c2)CC1	·	·	7%	·
CN1CCN(CC(O)Cn2c3ccccc3c3ccccc32)CC1 (stereo not given)	-11%	50µM*	2%	8%
Cc1cccc(C)c1NC(=O)c1nc(S(=O)(=O)Cc2ccccc2)ncc1Cl	?	?	-13%	?
CCN(CC)S(=O)(=O)c1ccc(O)c(NC(=O)c2cc(-c3cc(OC)c(OC)c(OC)c3)nc3ccccc23)c1	19µM*	45µM*	·	-23%
O=c1[nH]c(CN(CCO)CCO)nc2c1C1(CCCCC1)Cc1ccccc1-2	5%	-4%	-1%	-9%
Nc1nc(-c2ccco2)cs1	-6%	50µM*	-8%	2%
COc1ccc(C2/C=C\C(c3ccc(OC)cc3)N(Cc3ccc(F)cc3)C(=O)C(=O)N2Cc2ccc(F)cc2)cc1 (stereo not given)	·	4%	·	-11%
CC(C)Oc1cccc(C(=O)NC(=S)Nc2ccc(N3CCN(C)CC3)cc2)c1	-16%	71µM*	0%	-10%
CCc1cccc(CC)c1N(COC)C(=O)Cn1c(CC)nc2ccccc21	·	·	-6%	-13%
COc1cc(=O)n2c(c1C(=O)NC(C)c1ccco1)CCN(C(=O)c1cccc(C)c1)CC2 (stereo not given)	·	·	-6%	·
CCOC(=O)c1ccc(NC(=O)C2=C(C)C(=O)OC23CCCCCC3)cc1	·	·	-25%	12%
C=CCn1c(Cc2ccccc2)n[nH]c1=S	-11%	-16%	?	-16%
C/C(=N/Nc1ccc(S(N)(=O)=O)cc1[N+](=O)[O-])c1ccccc1Br	·	·	35µM*	·
O=S(=O)(Nc1cc(Sc2ncn[nH]2)c(O)c2ccccc12)c1ccccc1	2.1µM*	8.9µM*	?	?
O=C(Nc1cc(S(=O)(=O)N2CCOCC2)ccc1N1CCCC1)c1ccccc1F	3%	·	18%	·
COc1cc(/C=C2\SC(=S)N(C(C(=O)O)c3ccccc3)C2=O)ccc1O (stereo not given)	8%	?	-24%	-18%
Clc1cccc(-c2nc3ccccn3c2Nc2ccc3c(c2)OCCO3)c1	·	·	6.3µM*	-10%
Cc1ccc2occ(/C=N/NC(=O)c3ccc(Cl)cc3)c(=O)c2c1	-6%	11%	0%	-11%
COCC(=O)OCC(=O)N1N=C(c2ccc(Cl)cc2)CC1c1ccco1 (stereo not given)	-8%	-15%	-24%	-23%
CCOc1cccc(-c2nc(C(=O)NCCOC)cs2)c1	·	·	19%	·
CCN(CC)C(=O)C(=O)c1c(-c2ccccc2)[nH]c2ccccc12	1%	27%	6%	13%
CCn1nc(C)c(CCN(C)C(=O)Nc2cc(OC)c(OC)c(OC)c2)c1C	·	·	-13%	0%
N#CCNC1CC(=O)N(c2ccccc2)C1=O (stereo not given)	-14%	15%	11%	-6%
O=C(CSc1ncnc2sc3c(c12)CCCC3)c1ccccc1	-3%	-3%	8%	-10%
SMILES	PLK1 PBD inh	Sfp inh	ALOX12 inh	VDR inhibitor
COc1ccc(NC(=O)CN2CCCCC2)cc1S(=O)(=O)N1CCCCC1	3%	·	2.5µM*	9%
Clc1ccccc1Cn1c(/C=C/c2ccco2)nc2ccccc21	-9%	50µM*	?	?
Nc1ccc(S(=O)(=O)Nc2nc3ccccc3o2)cc1	?	50µM*	?	4%
C=CCn1c(COc2ccccc2)nnc1SC(C)C(=O)N/N=C/c1cc(Cl)ccc1O (stereo not given)	27µM*	15%	320%	-24%
O=C(CSc1nnc(C2COc3ccccc3O2)o1)N1CCCC1 (stereo not given)	21µM*	?	?	?
CC1=C(C)NC(=S)SC1	27µM*	?	?	-15%
Cc1ccc(C(=O)CSc2nc(C)cc(=O)[nH]2)cc1	-10%	1%	?	-6%
Cc1ccc(S(=O)(=O)N2CCN(Cc3cc(=O)oc4cc(O)c(Cl)cc34)CC2)cc1	·	·	45µM*	·
CCCCc1ccc2nc(NC(=O)OC)[nH]c2c1	·	22%	1%[22.9 µM]	3%
COc1ccc(CNc2nc(NC(C)=O)nn2-c2ccccc2)cc1	-5%	6%	?	13%
COc1ccc(C2C=C(Nc3ccccc3)C(=O)N2c2ccccc2)cc1OC (stereo not given)	6%	?	-4%	-7%
O=C(O)c1cccc(-n2cccc2C=C2C(=O)c3ccccc3C2=O)c1	?	-13%	?	9%
CCc1nn(C(C)C(=O)NCCc2ccccc2)c(=O)c2cc3occc3n12 (stereo not given)	-16%	5%	22%	17%
COc1ccc(CCNC(=O)CC2SC(N)=NC2=O)cc1OC (stereo not given)	21µM*	23%	-9%	?
Cc1ccc(C(=O)NCC(c2ccco2)N2CCc3ccccc3C2)cc1 (stereo not given)	-6%	·	8.9µM*	?
Clc1nssc1=Nc1ccccc1	2.4µM*	20µM*	·	45µM*
c1ccc(COc2ccc(-c3sc(Nc4ccccc4)n[n+]3-c3ccccc3)cc2)cc1	·	56µM*	·	·
O=C(c1cc2ccccc2o1)N1CCOCC1	-4%	·	7%	-14%
Cc1ccc(-c2nc(CS(=O)(=O)CC(=O)N3CCN(c4ccccc4)CC3)c(C)o2)cc1	·	·	?	6%
O=C(O)c1ccc(/C=N/Nc2nnnn2-c2ccccc2)cc1	1%	11%	3%	3%
NC(=S)N/N=C/c1coc2ccc(O)cc2c1=O	0%	1.6µM*	0%	-14%
CCC(c1nnnn1Cc1ccccc1)N(Cc1ccco1)Cc1cc2cc(OC)ccc2[nH]c1=O (stereo not given)	1%	-22%	0%	-5%
Cc1ccc(S(=O)(=O)NCCCn2ccnc2-c2nc[nH]c2C)cc1	·	·	31%	·
O=C(OCc1ccc(COC(=O)c2ccccc2C(=O)c2ccccc2)cc1)c1ccccc1C(=O)c1ccccc1	·	·	-7%	·
Cc1cc(Br)ccc1NC(=O)CN(C)C(=O)CCSc1ccc(F)cc1	27µM*	·	?	-3%
SMILES	PLK1 PBD inh	Sfp inh	ALOX12 inh	VDR inhibitor
O=C(O)CCCn1cc(NC(=O)c2cc(F)c(F)cc2Cl)cn1	8.4µM*	-8%	0%	?
CNc1ccnc(-c2ccccc2C)n1	·	18%	?	-18%
CC(C)(C)/C(O)=C/c1nc2cc(Cl)ccc2oc1=O	-3%	?	?	-19%
CC1CCCCC1NC(=O)Cn1nnc(-c2ccc(Cl)cc2)n1 (stereo not given)	-8%	-1%	2%[57.4 µM]	-5%
C/C(=C\c1ccco1)C1C(C#N)=C(N)Oc2n[nH]c(-c3ccccc3)c21 (stereo not given)	-24%	79µM*	?	-10%
CCc1ccccc1NC(=O)CN(C)Cc1c(O)ccc2ccccc12	12µM*	-7%	?	?
CN1CCN(c2ncc3nc(-c4cccs4)c(=O)n(CCC#N)c3n2)CC1	·	-14%	?	-1%
c1ccc2c(SCc3cn4ccccc4n3)nncc2c1	-6%	45µM*	-3%	1%
